The target in test [1] is Progesterone receptor (Homo sapiens) (UniProt P06401). In words: qHTS assay to identify small molecule agonists of the progesterone receptor (PR) signaling pathway (AID 1346784; calls by dose curve; further: nearly all actives have a fitted effect of over 30% in size). Summed up:
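Cells (PR-UAS-bla HEK 293T, GripTite) were plated in assay medium containing 2% charcoal-stripped FBS and incubated 6 hr. Test compounds in DMSO were added for 16 hr at 37C. FRET substrate was then loaded for 2 hr at room temperature before fluorescence reading.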
On the technique in general: In qHTS, concentration-response curves come from the screen itself.

Test [2] shares this target. The test can be described thus: qHTS assay to identify small molecule antagonists of the progesterone receptor (PR) signaling pathway (AID 1346795; active means well fitted inhibition curve with a large enough effect in the signal ratio in the repeat runs, not every such curve was filed as active; the % refers to the signal ratio). In a few lines: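 Antagonist mode: compounds tested against 1 nM (final) promegestone stimulation in HEK293T cells expressing PR-UAS-bla reporter, 16 hr at 37C, 5% CO2; beta-lactamase activity detected via B/G FRET substrate after 2 hr at room temperature.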

The nature of test [3]: qHTS assay to identify small molecule antagonists of the progesterone receptor (PR) signaling pathway - cell viability counter screen (AID 1346798). Further: series mostly up to about 92 µM; nearly all actives have a fitted effect of over 50% in size. In a few lines: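 Counter screen for cytotoxicity: viability of PR-UAS-bla HEK293T cells was measured with CellTiter-Glo luminescence following 16 hr compound exposure in the presence of R5020.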
Test [4] can be described thus: qHTS assay to identify small molecule agonists of the progesterone receptor (PR) signaling pathway - cell viability counter screen (AID 1346799; calls by dose curve; further: nearly all actives have a fitted effect of over 45% in size). In a few lines: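 Cells (PR-UAS-bla HEK293T) are plated at 3,000/well in 2% charcoal-stripped FBS medium, rested 6 hr, dosed and incubated 16 hr at 37C. CellTiter-Glo is then added and luminescence measured after 30 min at room temperature.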

Test [5] is described as follows: qHTS assay to identify small molecule antagonists of the TGF-beta/Smad signaling pathway - cell viability counter screen (AID 1346824). Further: nearly all actives have a fitted effect of over 50% in size. In a few lines:
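Cytotoxicity counter-screen run in the same wells as the beta-lactamase Smad reporter read: CellTiter-Glo luminescence after 30 min at room temperature. HEK 293T SBE-bla cells had 5 hr compound exposure at 37 C with TGF-beta1 (0.25 ng/mL stock).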

Test [6] is described as follows: qHTS assay to identify small molecule agonists of the TGF-beta/Smad signaling pathway - cell viability counter screen (AID 1346829). Further: top concentration of the series differs between compounds; nearly all actives have a fitted effect of over 45% in size. Summed up: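 SBE-bla HEK 293T cells plated overnight, compound exposure 5 hr at 37 C. Viability read in the same wells by CellTiter-Glo luminescence after 30 min at room temperature, following the beta-lactamase read.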
Test [7] can be described thus: qHTS assay to identify small molecule agonists of the TGF-beta/Smad signaling pathway (AID 1346859; active means well fitted activation curve with a large enough effect in the signal ratio in the repeat runs, not every such curve was filed as active; the % refers to the signal ratio; further: series mostly up to about 77 µM). In a few lines: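 Reporter line: HEK 293T with stably integrated SBE-controlled beta-lactamase. Compound exposure lasts 5 hr at 37 C and 5% CO2; substrate loading follows for 2 hr at room temperature, with emission read at 460 and 530 nm.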
Test [8] addresses Thyrotropin-releasing hormone receptor (Homo sapiens) (UniProt P34981). In words: qHTS assay to identify small molecule antagonists of the thyrotropin-releasing hormone receptor (TRHR) signaling pathway (AID 1346877; active means well fitted inhibition curve with a large enough effect in the repeat runs, not every such curve was filed as active; further: series mostly up to about 51 µM). Summed up: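 Intracellular calcium fluorescence, read kinetically every second over 3 min, reports TRH-evoked signalling in HEK293 cells carrying TRHR. Test compounds were added 5 min ahead of a 1 nM TRH challenge.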

For test [9] the target is unchanged. The test can be described thus: qHTS assay to identify small molecule agonists of the thyrotropin-releasing hormone receptor (TRHR) signaling pathway (AID 1346891; calls by dose curve;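 further: HEK293 cells expressing TRHR with calcium dye readout; series mostly up to about 58 µM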). Summed up: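 Cells: TRHR-Hek293, seeded and incubated 18 h. Dye loading: 2 h at 37 °C. Compound added from DMSO stock by pin tool. Read-out: kinetic calcium fluorescence over 3 min.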
Test [10] is described as follows: Human pregnane X receptor (PXR) small molecule agonists, qHTS cell viability counter screen (AID 1346977). Further: nearly all actives have a fitted effect of over 50% in size. In a few lines: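 Cytotoxicity counter screen run in the same wells as the PXR luciferase assay, using PXR-Luc HepG2 cells in charcoal-stripped serum medium. Viability: CellTiter-Fluor fluorescence after 24hr compound treatment.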
Test [11] is described as follows: Caspase-3/7 induction in CHO-K1 cells by small molecules, qHTS cell viability counter screen (AID 1346979). Further: nearly all actives have a fitted effect of over 35% in size. Summed up:
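Cytotoxicity counter screen run in parallel with the caspase-3/7 assay: CHO-K1 cells, 16hr compound treatment at 37C, then CellTiter-Fluor for 1hr before fluorescence reading.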

The nature of test [12]: Caspase-3/7 induction in CHO-K1 cells by small molecules, qHTS assay (AID 1346980). Further: nearly all actives have a fitted effect of over 15% in size. In a few lines: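 Luminescent Caspase-Glo 3/7 read (30min, room temperature) quantified apoptosis induction. Cells were wild-type CHO-K1, treated with compound for 17hr at 37 C and 5% CO2.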
Test [13] is described as follows: Caspase-3/7 induction in HepG2 cells by small molecules, qHTS cell viability counter screen (AID 1346981). Further: series mostly up to about 92 µM; nearly all actives have a fitted effect of over 30% in size. Summed up: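 HepG2, WT, 2,000 cells/well; 5 hr pre-incubation 37 C/5% CO2; compound pin-transferred from DMSO; 16 hr exposure; CellTiter-Fluor, 1 hr; fluorescence read.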
Test [14] concerns the target Nuclear receptor subfamily 1 group I member 2 (Homo sapiens) (UniProt O75469). In words: Human pregnane X receptor (PXR) small molecule agonists, qHTS assay (AID 1346982). Further: nearly all actives have a fitted effect of over 35% in size. In a few lines: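 Luciferase signal from ONE-Glo (30 min, room temperature) measured activation of hPXR-driven CYP3A4 reporter expression in PXR-Luc HepG2 cells treated with compounds for 24 hr at 37 C.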

For test [15], the target named is Cytochrome P450 2D6 (Homo sapiens) (UniProt P10635). The test can be described thus: Cytochrome P450 Family 2 Subfamily D Member 6 (CYP2D6) small molecule antagonists: luciferase reporter qHTS assay (AID 1671196). Further: series mostly up to about 120 µM; nearly all actives have a fitted effect of over 50% in size. In a few lines:
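Read-out is luminescence from luciferin formed by CYP2D6 turnover of a proluciferin substrate, recorded as relative luminescence units. Reactions ran 1 h at room temperature after NADPH regeneration solution was added.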
(Reporter assays use an easily measured gene product as a stand-in for the process of interest.)

In test [16] the target is Cytochrome P450 2C19 (Homo sapiens) (UniProt P33261). In words: Cytochrome P450 Family 2 Subfamily C Member 19 (CYP2C19) small molecule antagonists: luciferase reporter qHTS assay (AID 1671197). Further: nearly all actives have a fitted effect of over 65% in size. Further: potency means the concentration at half of the fitted maximal effect. In a few lines: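 P450-Glo CYP2C19 system: enzyme-substrate mix with compound 10 min at room temperature, then NADPH regeneration solution, 1 h at 37C. Proluciferin-to-luciferin conversion detected by luminescence after 20 min with detection reagent; ketoconazole as positive control.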

Test [17] is described as follows: Caspase-3/7 induction in HepG2 cells by small molecules, qHTS assay (AID 1346978). Further: nearly all actives have a fitted effect of over 15% in size. In a few lines: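 Caspase-3/7 induction was measured by Caspase-Glo 3/7 luminescence (30 min, room temperature) after a 17 hr compound exposure of wild-type HepG2 cells seeded at 2,000 per well and pre-incubated 5 hr.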
The target of test [18] is Nuclear receptor subfamily 1 group I member 2 (Rattus norvegicus) (UniProt Q9R1A7). The test can be described thus: Rat pregnane X receptor (rPXR) activation by small molecules, qHTS assay (AID 1346983). Further: nearly all actives have a fitted effect of over 20% in size. As to conditions: rPXR luciferase reporter cells, One-Glo luminescence, 24 h; active compounds read high. In a few lines: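 Luminescent readout (One-Glo luciferase, 30 min room temperature) followed 24 hr compound treatment at 37 C of rPXR cells plated 2,000 per well and preincubated 5hr; qHTS format with compounds delivered in DMSO.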

For test [19], the target named is Nuclear receptor subfamily 1 group I member 2 (Homo sapiens) (UniProt O75469). In words: CYP3A4 induction through human pregnane X receptor (PXR) by small molecules, qHTS assay (AID 1346984). Further: nearly all actives have a fitted effect of over 40% in size. In a few lines: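 Luminescence readout: luciferase signal after One-Glo (30 min, room temperature), following 3 h at 37C with 3uM final Luciferin-IPA P450 substrate. Cells were DPX-2 (HepG2, PXR/CYP3A4-luc co-transfected) dosed for 24 h.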

The target is the same in test [20]. The test can be described thus: Human pregnane X receptor (PXR) activation by small molecules, qHTS assay (AID 1346985). Further: nearly all actives have a fitted effect of over 40% in size. Summed up: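 DPX-2 cells (HepG2 co-transfected with a PXR response element and a CYP3A4-promoter luciferase construct) were seeded at 2,000 per well, rested 5 hr at 37C, then exposed to DMSO-dissolved compounds for 24 hr. Activation was read as luciferase luminescence.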

Values without a mark were called inactive. Records with an inconclusive call do not appear. Calls of active or inactive are those of the source. Unless noted, the call rests on the fitted dose curve; in most records, active means well fitted curve in the direction sought with a large enough effect in the repeat runs; inconclusive means weak or mixed curves; inactive means no such curve, though single readings can be large; an effect the other way counts as inactive or inconclusive.
On the % scale 0 is the no-effect control and ±100 the full control effect.

Progesterone receptor (Homo sapiens), sequence (P06401 whole entry, looked up): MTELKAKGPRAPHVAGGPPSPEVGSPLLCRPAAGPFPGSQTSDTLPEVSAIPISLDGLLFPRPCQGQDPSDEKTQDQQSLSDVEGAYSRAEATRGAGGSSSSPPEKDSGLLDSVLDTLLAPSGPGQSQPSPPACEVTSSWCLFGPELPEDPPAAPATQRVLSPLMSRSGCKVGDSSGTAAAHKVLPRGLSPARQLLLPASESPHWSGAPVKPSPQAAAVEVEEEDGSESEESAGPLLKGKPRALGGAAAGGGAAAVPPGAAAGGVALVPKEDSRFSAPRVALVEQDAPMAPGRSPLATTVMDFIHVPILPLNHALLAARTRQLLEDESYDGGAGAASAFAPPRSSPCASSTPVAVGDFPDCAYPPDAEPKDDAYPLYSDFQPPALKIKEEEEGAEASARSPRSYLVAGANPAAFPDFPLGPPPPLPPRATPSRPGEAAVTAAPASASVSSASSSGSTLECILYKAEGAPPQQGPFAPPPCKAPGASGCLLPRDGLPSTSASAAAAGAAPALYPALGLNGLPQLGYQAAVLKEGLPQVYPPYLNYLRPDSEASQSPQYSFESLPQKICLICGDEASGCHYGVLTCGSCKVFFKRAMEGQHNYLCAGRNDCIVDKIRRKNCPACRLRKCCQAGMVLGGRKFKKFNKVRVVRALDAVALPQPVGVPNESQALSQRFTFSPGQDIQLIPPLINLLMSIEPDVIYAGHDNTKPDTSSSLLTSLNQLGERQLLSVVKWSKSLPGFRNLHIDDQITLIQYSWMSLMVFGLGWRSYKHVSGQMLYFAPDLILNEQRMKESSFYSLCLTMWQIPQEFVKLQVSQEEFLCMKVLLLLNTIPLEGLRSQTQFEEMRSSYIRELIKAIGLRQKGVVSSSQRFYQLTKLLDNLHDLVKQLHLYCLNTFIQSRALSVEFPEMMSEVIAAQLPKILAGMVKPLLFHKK
Cytochrome P450 2D6 (Homo sapiens), sequence (P10635 whole entry, looked up): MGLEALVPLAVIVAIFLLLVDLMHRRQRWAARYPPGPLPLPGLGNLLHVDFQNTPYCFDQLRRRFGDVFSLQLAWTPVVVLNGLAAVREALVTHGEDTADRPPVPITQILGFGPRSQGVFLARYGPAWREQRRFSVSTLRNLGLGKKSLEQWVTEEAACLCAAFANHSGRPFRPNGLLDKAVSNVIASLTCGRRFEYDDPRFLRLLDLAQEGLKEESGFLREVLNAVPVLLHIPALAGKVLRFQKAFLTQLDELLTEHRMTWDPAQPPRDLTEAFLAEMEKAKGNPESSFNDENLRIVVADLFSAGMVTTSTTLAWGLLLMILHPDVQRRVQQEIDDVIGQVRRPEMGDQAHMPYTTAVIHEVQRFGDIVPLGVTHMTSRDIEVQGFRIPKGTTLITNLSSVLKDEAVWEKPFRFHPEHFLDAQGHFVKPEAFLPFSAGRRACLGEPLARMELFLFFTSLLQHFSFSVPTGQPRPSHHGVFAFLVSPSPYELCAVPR
Cytochrome P450 2C19 (Homo sapiens), sequence (P33261 whole entry, looked up): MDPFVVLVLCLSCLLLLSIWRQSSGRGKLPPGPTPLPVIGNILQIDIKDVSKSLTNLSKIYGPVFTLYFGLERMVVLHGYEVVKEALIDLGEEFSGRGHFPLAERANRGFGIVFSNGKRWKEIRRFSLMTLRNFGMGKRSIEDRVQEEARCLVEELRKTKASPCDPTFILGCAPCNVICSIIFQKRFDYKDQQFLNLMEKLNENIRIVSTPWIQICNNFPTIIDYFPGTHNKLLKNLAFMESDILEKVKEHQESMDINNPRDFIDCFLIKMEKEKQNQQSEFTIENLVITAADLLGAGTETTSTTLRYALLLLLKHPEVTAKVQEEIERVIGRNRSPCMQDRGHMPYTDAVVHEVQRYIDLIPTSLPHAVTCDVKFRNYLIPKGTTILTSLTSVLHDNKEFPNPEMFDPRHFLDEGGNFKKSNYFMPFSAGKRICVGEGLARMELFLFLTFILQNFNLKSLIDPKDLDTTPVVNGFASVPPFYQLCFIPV
Thyrotropin-releasing hormone receptor (Homo sapiens), sequence (P34981 whole entry, looked up): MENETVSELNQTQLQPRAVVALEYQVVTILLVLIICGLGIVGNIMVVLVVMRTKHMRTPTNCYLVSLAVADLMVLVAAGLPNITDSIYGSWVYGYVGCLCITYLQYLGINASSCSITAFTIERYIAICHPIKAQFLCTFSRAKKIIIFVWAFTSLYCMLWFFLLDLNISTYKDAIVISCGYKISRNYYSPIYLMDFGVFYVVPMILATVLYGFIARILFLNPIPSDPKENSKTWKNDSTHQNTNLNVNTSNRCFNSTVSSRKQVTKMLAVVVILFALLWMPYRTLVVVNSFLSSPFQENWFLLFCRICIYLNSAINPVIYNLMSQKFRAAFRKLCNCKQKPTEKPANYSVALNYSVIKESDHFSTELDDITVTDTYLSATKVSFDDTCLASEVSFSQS
Nuclear receptor subfamily 1 group I member 2 (Homo sapiens), sequence (O75469 whole entry, looked up): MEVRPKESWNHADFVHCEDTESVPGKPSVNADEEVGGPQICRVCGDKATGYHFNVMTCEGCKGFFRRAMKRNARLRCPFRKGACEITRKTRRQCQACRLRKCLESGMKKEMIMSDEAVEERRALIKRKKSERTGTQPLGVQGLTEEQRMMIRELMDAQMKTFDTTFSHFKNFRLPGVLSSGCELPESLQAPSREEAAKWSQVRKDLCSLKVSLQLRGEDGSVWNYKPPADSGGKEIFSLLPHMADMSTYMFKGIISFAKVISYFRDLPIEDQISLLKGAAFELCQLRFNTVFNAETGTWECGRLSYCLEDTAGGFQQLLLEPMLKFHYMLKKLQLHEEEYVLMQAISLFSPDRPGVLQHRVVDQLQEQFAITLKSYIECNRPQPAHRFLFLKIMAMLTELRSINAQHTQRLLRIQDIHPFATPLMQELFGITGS
Nuclear receptor subfamily 1 group I member 2 (Rattus norvegicus), sequence (Q9R1A7 whole entry, looked up): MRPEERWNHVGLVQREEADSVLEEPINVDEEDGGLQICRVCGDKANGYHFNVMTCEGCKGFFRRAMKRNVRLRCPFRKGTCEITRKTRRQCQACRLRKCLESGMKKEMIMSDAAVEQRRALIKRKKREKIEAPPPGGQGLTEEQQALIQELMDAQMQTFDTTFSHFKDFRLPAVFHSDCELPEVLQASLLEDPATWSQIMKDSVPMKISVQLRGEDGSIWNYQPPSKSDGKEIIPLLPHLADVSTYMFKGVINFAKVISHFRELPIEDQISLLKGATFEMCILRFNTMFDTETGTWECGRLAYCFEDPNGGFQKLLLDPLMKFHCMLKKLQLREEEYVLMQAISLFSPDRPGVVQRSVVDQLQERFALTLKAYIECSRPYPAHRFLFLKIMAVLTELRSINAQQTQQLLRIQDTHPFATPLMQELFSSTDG

On to `CNC(=O)[C@H]1O[C@@H](n2cnc3c(NCc4cc(Cl)ccc4OCc4cc(C)no4)ncnc32)[C@H](O)[C@@H]1N`, for which the Potency result in test [1], in [2], in test [3], in test [4], in [10] and in [11] was “inactive” each time. Besides, the Potency result in [13], in test [14], in [15] and in test [16] was “inactive” throughout. Moreover, the compound was called inactive in test [5], in test [6], in test [7], in [8], in test [9] and in test [12].
For `CCC(CC)CO`, the Potency entry in test [1], in test [2], in test [3], in [4], in [10] and in test [17] was “inactive” throughout. Also, the Potency result in [11], in [13], in test [14] and in [15] was “inactive” throughout. For the same compound, the call in [5], in test [6], in [7], in test [8] and in [12] was inactive.
With `O=C1O[C@@H]2[C@@H](O)[C@H](O)O[C@@H]2[C@H]1O`, the Potency entry in test [1], in [2], in test [3], in [4], in test [10] and in test [17] was “inactive” throughout. Besides, the Potency entry in test [11], in test [13] and in test [15] was “inactive” in each case. The result in [5], in test [6], in test [7], in test [9] and in [12] was inactive.
Consider `CCN1CCc2nc(N)oc2CC1`, for which the Potency result in [1], in test [2], in test [3], in test [4], in test [10] and in test [17] was “inactive” in each case. Besides, the Potency result in test [11], in test [13], in test [14], in test [19], in [20] and in [16] was “inactive” throughout. Further, the result in test [5], in test [6], in test [7], in test [8] and in test [12] was inactive. Besides, in [18], the max activation was -5.4%.
Turning to `CCOC(=O)[C@H](CCc1ccccc1)N[C@@H](C)C(=O)N1C(=O)N(C)C[C@H]1C(=O)O`, the Potency result in [1], in test [2], in [3], in [4], in [10] and in test [17] was “inactive” each time. Besides, the Potency entry in test [11], in test [13], in test [14], in [19], in test [20] and in test [15] was “inactive” throughout. The Potency entry in test [16] was “inactive”. Besides, the result in test [5], in test [6], in test [7], in test [8] and in test [12] was inactive. In test [18], the max activation is -1.3%.
On to `OC[C@H](Cc1cccc(O)c1)[C@H](CO)Cc1cccc(O)c1`, for which the Potency result in test [1], in test [2], in [3], in test [4], in test [17] and in test [11] was “inactive” each time. For the same compound, the Potency entry in test [13] and in [14] was “inactive” throughout. Besides, the compound was called inactive in test [5], in test [6], in [7], in test [8], in [9] and in [12]. In addition, in test [16], the Potency was 32.5 µM (active).

(Values after PubChem BioAssay (Tox21).)
